High-throughput results: PubChem, The Scripps Research Institute Molecular Screening Center
MITF primary = MITF inhibitors, primary screen, biochemical, AlphaScreen, human. AlphaScreen MITF homodimerization, bead proximity signal. AID 1259374, 2018. Microphthalmia-associated transcription factor (Homo sapiens), O75030. 650,000 compounds, 0.91% hits. inhibition, % at 2.6 µM; in the data active = inhibition above about 50%;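 note: 0% = vehicle wells with protein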
TEAD-YAP block = TEAD-YAP interaction inhibition, primary screen, TEAD-YAP interaction inhibitor project, luminescence, HEK-TIYL cells | TEAD-Gal4/YAP UAS-luciferase luminescence | 640,000 compounds, 1.4% hits | inhibition, % at 9.12 µM; in the data active = inhibition above about 32%;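 note: 0% = median of test compound wells and 100% = reference inhibitor wells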
FBW7 activator = FBW7 E3 ligase activators, primary screen, biochemical, AlphaScreen, human. AID 1259310, 2017. F-box/WD repeat-containing protein 7 (Homo sapiens), Q969H0. 650,000 compounds, 0.13% hits. normalized activity (activation), % at 26.1 µM. AlphaScreen FBW7–phospho-cyclin E peptide binding, activator screen; in the data active = normalized activity above about 1.9%;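 note: purified mutant Fbw7 with reduced substrate affinity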
GPR151 ag = activators of human GPR151, primary screen, cell-based, PathHunter beta-arrestin, luminescence. PathHunter beta-arrestin GPR151 cells. activation, % at 11.2 µM. 650,000 compounds, 1% hits. AID 1508602, 2020; in the data active = activation above about 4.9%;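 note: 0% = median of compound wells and 100% = cells with positive control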
Target sequence (Q8TDV0 whole entry, looked up): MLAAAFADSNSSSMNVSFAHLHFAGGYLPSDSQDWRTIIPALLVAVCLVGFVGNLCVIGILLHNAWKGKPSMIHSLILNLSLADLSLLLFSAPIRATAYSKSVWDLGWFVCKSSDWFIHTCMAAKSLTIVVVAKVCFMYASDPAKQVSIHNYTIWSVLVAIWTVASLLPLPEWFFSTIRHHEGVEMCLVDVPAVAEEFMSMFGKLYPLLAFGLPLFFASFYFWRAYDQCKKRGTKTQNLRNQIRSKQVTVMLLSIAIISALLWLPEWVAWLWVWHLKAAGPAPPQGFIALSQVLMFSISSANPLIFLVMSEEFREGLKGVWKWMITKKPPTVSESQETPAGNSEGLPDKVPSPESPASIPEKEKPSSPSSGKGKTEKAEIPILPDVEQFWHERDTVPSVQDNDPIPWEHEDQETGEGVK
GPR151 conf act = GPR151 activators, triplicate retest, confirmation, cell-based, PathHunter beta-arrestin, luminescence. GPR151 PathHunter beta-arrestin cells, 90 min; % of EA-reagent control over plate median. shares compounds with GPR151 ag. activation, % at 11.2 µM. 6,700 tested, under 10 active;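 active = mean percent activation across replicates above the confirmation screen cutoff of 4.91%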
GPR119 ag = GPR119 activators in beta-arrestin cells, counter-screen for GPR151 activator project, cell-based, PathHunter beta-arrestin, luminescence, triplicate; shares compounds with GPR151 ag; 90 min; 0 = compound-well median, 100 = enzyme-acceptor control; activation, % at 11.2 µM; 6,700 compounds, 0.3% hits; AID 1508611, 2020;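 active = mean percent activation in the counterscreen above 29.09%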;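 note: counterscreen on off-target GPR119 to flag nonselective hits from the GPR151 activator screen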
An asterisk follows results filed as active; . = no result shown. Shown are actives, neighbours in structure and some others; about 3.5% of the full set was active somewhere.

SMILES | MITF primary | TEAD-YAP block | FBW7 activator | GPR151 ag | GPR151 conf act | GPR119 ag
CCCCn1nnnc1SCC(=O)NNC(=O)c1ccco1 | 13 | 12 | 0 | 5.9* | 1 | 4
COc1cc(Nc2ncc(C)c(NC3CC3)n2)cc(OC)c1OC | -4 | 3 | 0 | 1 | . | .
Cc1cccc(NC(=O)CCN2CCN(C/C=C/c3ccccc3)CC2)c1 | 17 | 2 | 1 | 4.9* | 0 | -6
O=C(Cn1ncc2c(Cl)cccc21)NCc1cccc(Br)c1 | 0 | -9 | 0 | 6.5* | 0 | 0
COCCCN1C(=O)C(O)=C(C(=O)c2ccco2)C1c1ccc(C(C)(C)C)cc1 (configuration not stated) | 19 | 17 | 1 | 0 | . | .
O=C(Nc1cccc2ccc(-n3cccc3)nc12)c1ccco1 | -4 | -5 | 0 | -1 | . | .
O=C(NCc1ccccc1)/C(=N\O)c1ccccc1 | 5 | -10 | 0 | 6.2* | -1 | -5
COc1ccc(/C=C/C(=O)NNC(=O)COc2ccccc2C)cc1 | 18 | 7 | 0 | -1 | . | .
Cc1c(Cl)cccc1NC(=O)CSc1nccc(=O)[nH]1 | 6 | 11 | 0 | 5.3* | 0 | 10
CC(=O)c1cccc(-c2cnc3ccc(NCc4cccs4)nn23)c1 | 0 | 7 | 0 | 0 | . | .
Brc1cccc(OCCOCCn2ccnc2)c1 | 21 | 2 | 0 | 1 | . | .
CC(C)N(CCNC(=O)c1cccc(NCCCN2CCCC2=O)c1)C(C)C | 3 | -1 | 0 | 5.0* | -1 | 5
COc1ccc(C(=O)Cn2c(CN3CCCCC3)nc3ccccc3c2=O)cc1 | -2 | -10 | 0 | 6.1* | 0 | -7
Cc1cc(NC(=S)NCc2ccccc2)n[nH]1 | 5 | 20 | 0 | 1 | . | .
CCOC(=O)CSc1nnc(CSc2ncccn2)n1-c1ccccc1 | 9 | -6 | 0 | 11* | 1 | 4
Oc1ccccc1C(Nc1nccs1)c1ccc2cccnc2c1O (configuration not stated) | 41 | 24 | -2 | 2 | . | .
CC(=O)c1c(C)oc2ccc(NS(=O)(=O)c3cccc4ccccc34)cc12 | 0 | 2 | 0 | 1 | . | .
C[n+]1ccccc1/C=C\c1ccccc1O | 3 | 3 | 0 | 0 | . | .
COc1ccc(NC(=S)NN2CCOCC2)cc1OC | -12 | -4 | 0 | 14* | 1 | 2
O=C(Oc1cccc(C(F)(F)F)c1)c1ccc(SCC2CCCO2)c([N+](=O)[O-])c1 (configuration not stated) | 10 | 7 | 0 | 0 | . | .
Cc1ccc(CNC(=O)CCCn2c(=O)c3ccccc3n(CC(N)=O)c2=O)cc1 | -3 | 0 | 0 | 5.2* | 1 | 4
CCOC(=O)C1CCN(c2c(N3CCN(c4cccc(Cl)c4)CC3)c(=O)c2=O)CC1 | 3 | -5 | 0 | 5.2* | -1 | -16
COc1cccc(C(=O)Nc2c3c(nn2-c2ccc(Oc4ccccc4)cc2)CSC3)c1 | 8 | 6 | 1 | -1 | . | .
COc1ccccc1C(=O)Nc1ccc(I)cc1Cl | -23 | -20 | 0 | 7.2* | 0 | 12
O=C(CCCn1c(=O)[nH]c2ccccc2c1=O)N1CCN(c2ccc(Cl)cc2)CC1 | 13 | 3 | 1 | 5.5* | 0 | -1
COc1ccc(C2C(C#N)=C(N)Oc3n[nH]c(C)c32)c2ccccc12 (configuration not stated) | -11 | -3 | 0 | 5.5* | 0 | -7
COc1cccc(OC)c1C(=O)Nc1ccc(I)cc1Cl | -25 | -6 | 0 | -1 | . | .
COc1cccc(CNC(=O)C2CCCc3sc(NC(=O)c4ccccc4)nc32)c1 (configuration not stated) | 9 | -4 | 0 | 5.2* | 0 | 5
COc1ccc(CCC(=O)N2CCC3(CC2)OCc2ccccc2O3)cc1 | 0 | -5 | 0 | 4 | . | .
